{
  "source": "paper PMC8384837",
  "about": "“Expanding the binding specificity for RNA recognition by a PUF domain”",
  "experiment_in_all_cases": "yeast three-hybrid, YBZ-1, SC-Leu-His + 0.5 mM 3-AT, 4 days",
  "conditions_in_all_cases": "tags: N-Gal4 AD-HA kept; label: inside an RPR1-promoter hybrid RNA with tandem MS2 sites; ssRNA",
  "key": {"PUM1 PUF domain R7-RPE": {"target": "PUM1 PUF domain R7-RPE (Homo sapiens, UniProt Q14671 828-1176, S1079R;N1080P)", "sequence (Q14671 828-1176 S1079R/N1080P)": "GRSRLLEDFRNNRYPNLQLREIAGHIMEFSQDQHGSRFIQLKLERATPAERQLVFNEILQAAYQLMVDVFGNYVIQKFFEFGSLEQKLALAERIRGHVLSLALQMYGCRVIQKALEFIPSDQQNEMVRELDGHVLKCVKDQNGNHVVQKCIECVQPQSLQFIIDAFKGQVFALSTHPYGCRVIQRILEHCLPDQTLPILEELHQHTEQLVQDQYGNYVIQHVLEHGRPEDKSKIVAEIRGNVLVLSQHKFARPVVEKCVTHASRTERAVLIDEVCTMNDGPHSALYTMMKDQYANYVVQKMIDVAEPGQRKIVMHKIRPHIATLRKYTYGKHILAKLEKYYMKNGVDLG", "outline": "(§1)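 Repeat regions from input (SC-Leu) and selection (SC-Leu-His + 0.5 mM 3-AT) plates were PCR-amplified and Illumina-sequenced after four days of growth. The cells were strain YBZ-1 with a LexA–MS2 coat fusion and a HIS3 reporter, co-expressing Pumilio-1 PUF domain libraries and matching RNA elements from a centromeric plasmid. The interaction score is the log change in variant frequency from input to selection, taken in log2 with a pseudocount of 1 for absent variants.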"}, "PUM1 PUF domain R5-GRF": {"target": "PUM1 PUF domain R5-GRF (Homo sapiens, UniProt Q14671 828-1176, C1007G;Q1011F)", "sequence (Q14671 828-1176 C1007G/Q1011F)": "as the sequence (Q14671 828-1176 S1079R/N1080P) above, with C180G, Q184F, R252S, P253N counted along it", "outline": "as §1"}, "PUM1 PUF domain R5-DFD": {"target": "PUM1 PUF domain R5-DFD (Homo sapiens, UniProt Q14671 828-1176, C1007D;R1008F;Q1011D)", "sequence (Q14671 828-1176 C1007D/R1008F/Q1011D)": "as the sequence (Q14671 828-1176 S1079R/N1080P) above, with C180D, R181F, Q184D, R252S, P253N counted along it", "outline": "as §1"}, "PUM1 PUF domain R8-KFN": {"target": "PUM1 PUF domain R8-KFN (Homo sapiens, UniProt Q14671 828-1176, N1122K;Y1123F;Q1126N)", "sequence (Q14671 828-1176 N1122K/Y1123F/Q1126N)": "as the sequence (Q14671 828-1176 S1079R/N1080P) above, with R252S, P253N, N295K, Y296F, Q299N counted along it", "outline": "as §1"}, "PUM1 PUF domain R5-TRH": {"target": "PUM1 PUF domain R5-TRH (Homo sapiens, UniProt Q14671 828-1176, C1007T;Q1011H)", "sequence (Q14671 828-1176 C1007T/Q1011H)": "as the sequence (Q14671 828-1176 S1079R/N1080P) above, with C180T, Q184H, R252S, P253N counted along it", "outline": "as §1"}, "PUM1 PUF domain R5-GHG": {"target": "PUM1 PUF domain R5-GHG (Homo sapiens, UniProt Q14671 828-1176, C1007G;R1008H;Q1011G)", "sequence (Q14671 828-1176 C1007G/R1008H/Q1011G)": "as the sequence (Q14671 828-1176 S1079R/N1080P) above, with C180G, R181H, Q184G, R252S, P253N counted along it", "outline": "as §1"}, "PUM1 PUF domain R3-APK": {"target": "PUM1 PUF domain R3-APK (Homo sapiens, UniProt Q14671 828-1176, C935A;R936P;Q939K)", "sequence (Q14671 828-1176 C935A/R936P/Q939K)": "as the sequence (Q14671 828-1176 S1079R/N1080P) above, with C108A, R109P, Q112K, R252S, P253N counted along it", "outline": "as §1"}, "PUM1 PUF domain R8-RFF": {"target": "PUM1 PUF domain R8-RFF (Homo sapiens, UniProt Q14671 828-1176, N1122R;Y1123F;Q1126F)", "sequence (Q14671 828-1176 N1122R/Y1123F/Q1126F)": "as the sequence (Q14671 828-1176 S1079R/N1080P) above, with R252S, P253N, N295R, Y296F, Q299F counted along it", "outline": "as §1"}, "PUM1 PUF domain R8-KKG": {"target": "PUM1 PUF domain R8-KKG (Homo sapiens, UniProt Q14671 828-1176, N1122K;Y1123K;Q1126G)", "sequence (Q14671 828-1176 N1122K/Y1123K/Q1126G)": "as the sequence (Q14671 828-1176 S1079R/N1080P) above, with R252S, P253N, N295K, Y296K, Q299G counted along it", "outline": "as §1"}},
  "data": [
    {"sequence": "GGCUAGAACUAGUGGAUCCCCCGGCGCCCGGCGGCUCGAGCCCGGGUAAGUUUAAAUAGUCUGCAUGCCGCCGGGCGCCAUGCCUGCAGGUCGACUCUAGAAAACAUG", "values": [
      {"measurement": "binding signal", "setting": "PUM1 PUF domain R7-RPE", "result": "3.87 log2 enrichment (interaction score)"}
    ]},
    {"sequence": "GGCUAGAACUAGUGGAUCCCCCGGCGCCCGGCGGCUCGAGCCCGGGUAAGUGUAAAUAGUCUGCAUGCCGCCGGGCGCCAUGCCUGCAGGUCGACUCUAGAAAACAUG", "values": [
      {"measurement": "binding signal", "setting": "PUM1 PUF domain R5-GRF", "result": "1.75 log2 enrichment (interaction score)"},
      {"measurement": "binding signal", "setting": "PUM1 PUF domain R5-DFD", "result": "3.03 log2 enrichment (interaction score)"},
      {"measurement": "binding signal", "setting": "PUM1 PUF domain R8-KFN", "result": "2.9 log2 enrichment (interaction score)"},
      {"measurement": "binding signal", "setting": "PUM1 PUF domain R5-TRH", "result": "5.68 log2 enrichment (interaction score)"},
      {"measurement": "binding signal", "setting": "PUM1 PUF domain R5-GHG", "result": "3.84 log2 enrichment (interaction score)"}
    ]},
    {"sequence": "GGCUAGAACUAGUGGAUCCCCCGGCGCCCGGCGGCUCGAGCCCGGGUAAGUGUUAAUAGUCUGCAUGCCGCCGGGCGCCAUGCCUGCAGGUCGACUCUAGAAAACAUG", "values": [
      {"measurement": "binding signal", "setting": "PUM1 PUF domain R5-GRF", "result": "3.3 log2 enrichment (interaction score)"},
      {"measurement": "binding signal", "setting": "PUM1 PUF domain R5-TRH", "result": "4.41 log2 enrichment (interaction score)"}
    ]},
    {"sequence": "GGCUAGAACUAGUGGAUCCCCCGGCGCCCGGCGGCUCGAGCCCGGGUAAGUGUCAAUAGUCUGCAUGCCGCCGGGCGCCAUGCCUGCAGGUCGACUCUAGAAAACAUG", "values": [
      {"measurement": "binding signal", "setting": "PUM1 PUF domain R5-DFD", "result": "2.82 log2 enrichment (interaction score)"},
      {"measurement": "binding signal", "setting": "PUM1 PUF domain R5-GHG", "result": "2.77 log2 enrichment (interaction score)"}
    ]},
    {"sequence": "GGCUAGAACUAGUGGAUCCCCCGGCGCCCGGCGGCUCGAGCCCGGGUAAGUGUAAUUAGUCUGCAUGCCGCCGGGCGCCAUGCCUGCAGGUCGACUCUAGAAAACAUG", "values": [
      {"measurement": "binding signal", "setting": "PUM1 PUF domain R3-APK", "result": "4.11 log2 enrichment (interaction score)"}
    ]},
    {"sequence": "GGCUAGAACUAGUGGAUCCCCCGGCGCCCGGCGGCUCGAGCCCGGGUAAGCGUAAAUAGUCUGCAUGCCGCCGGGCGCCAUGCCUGCAGGUCGACUCUAGAAAACAUG", "values": [
      {"measurement": "binding signal", "setting": "PUM1 PUF domain R8-KFN", "result": "2.26 log2 enrichment (interaction score)"},
      {"measurement": "binding signal", "setting": "PUM1 PUF domain R8-RFF", "result": "5.12 log2 enrichment (interaction score)"},
      {"measurement": "binding signal", "setting": "PUM1 PUF domain R8-KKG", "result": "2.43 log2 enrichment (interaction score)"}
    ]}
  ]
}
